Results filed as inconclusive are left out. Activity calls are given as the source filed them. The call rests on the fitted dose curve; in most records, active means well fitted cell-killing curve with a large enough effect; inconclusive means small, poorly fitted or top-dose-only effect; inactive means flat fitted curve, though single readings scatter.
experiment: qHTS of pediatric cancer cell lines to identify multiple opportunities for drug repurposing: Primary screen for RD cells (AID 1347104); details: RD rhabdomyosarcoma viability, CellTiter-Glo luminescence, 48 h; series mostly up to 46 µM; further: nearly all actives have a fitted effect of over 55% in size
In short: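 Primary screen of approved and investigational compounds on cells in growth media at 37 degrees C, 5% CO2. MIPE set at 11-point and NPC set at 8-point dilutions; viability scored by ATP-based luminescence at 48 hours.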
Potency means the concentration at half of the fitted maximal effect.

Row | SMILES | Potency
1 | CCOC(=O)C1=C(C)NC2=C(C(=O)CC(C)(C)C2)C1c1ccc(-c2ccccc2)cc1 (stereo not drawn) | 16.6 µM (active)
2 | CCCn1c(=O)c2[nH]c(-c3cnn(Cc4cccc(C(F)(F)F)c4)c3)nc2n(CC)c1=O | inactive
3 | COc1cc(C(C)C)c2c(c1)S(=O)(=O)N(COc1cc(=O)n3cccc(OCCN4CCCCC4)c3n1)C2=O | 20.9 µM (active)
4 | Cc1c(C)n(Cc2ccc(-c3ccccc3C(=O)O)cc2)c2ccc(C(=O)N[C@@H](C)c3ccc([N+](=O)[O-])cc3)cc12 | 1.66 µM (active)
5 | CCN(CC)CCNC(=O)c1ccc2nc(-c3ccccc3)c(-c3ccc(CN4CCC(n5c(=O)[nH]c6ccccc65)CC4)cc3)nc2c1 | 3.32 µM (active)
6 | O=C(O)C1(Cc2cccc(Nc3nccs3)n2)CCC(Oc2cccc(Cl)c2F)CC1 (stereo not drawn) | inactive
7 | COC(=O)Nc1nc2ccc(C(=O)c3ccc(F)cc3)cc2[nH]1 | 0.743 µM (active)
8 | C[C@]12CC[C@H](O)CC1=CCC1C2CC[C@]2(C)C(n3cnc4ccccc43)=CCC12 (stereo partly drawn) | inactive
9 | CNC(=O)c1ccc(-c2cnc3ncc(Cc4ccc5ncccc5c4)n3n2)cc1F | inactive
10 | COc1cc2c(NC3CCN(C(C)C)CC3)nc(C3CCCCC3)nc2cc1OCCCN1CCCC1 | 11.8 µM (active)
11 | Cc1cnc(-c2cnc(NCCNc3ccc(C#N)cn3)nc2-c2ccc(Cl)cc2Cl)[nH]1 | 20.9 µM (active)
12 | COc1ccc(CC2SC(=O)NC2=O)cc1C(=O)NCc1ccc(C(F)(F)F)cc1 (stereo not drawn) | inactive
13 | CS(=O)(=O)c1ccc(-c2cnc(N)c(C(=O)Nc3ccccc3)n2)cc1 | inactive
14 | CCc1cc2c(cc1N1CCC(N3CCOCC3)CC1)C(C)(C)c1[nH]c3cc(C#N)ccc3c1C2=O | inactive
15 | CC(C)c1nn(-c2c(Cl)cccc2Cl)c2nc(Cc3ccc(OCCO)cc3)[nH]c(=O)c12 | 0.132 µM (active)
16 | Fc1cc(-c2cccc3ncc(-c4cnn(C5CCNCC5)c4)nc23)cc(F)c1CN1CCOCC1 | 18.7 µM (active)
17 | Cc1cn2c(-c3cn[nH]c3)cnc2c(Nc2ccc(C(=O)N3CCNCC3)cc2F)n1 | 16.6 µM (active)
18 | COc1cc2c(Nc3ccc(NC(=O)c4ccccc4)cc3)ncnc2cc1OCCCN1CCOCC1 | 33.2 µM (active)
19 | CCN(CC)CCCCNc1ncc2cc(-c3cc(OC)cc(OC)c3)c(NC(=O)NC(C)(C)C)nc2n1 | 16.6 µM (active)
20 | CN(C1CCc2c(c3ccccc3n2CC(=O)O)C1)S(=O)(=O)c1ccc(F)cc1 (stereo not drawn) | 4.18 µM (active)
21 | Cn1c(CNc2ccc(C(=N)N)cc2)nc2cc(C(=O)N(CCC(=O)O)c3ccccn3)ccc21 | inactive
22 | N#CCNC(=O)c1ccc(-c2ccnc(Nc3ccc(N4CCOCC4)cc3)n2)cc1 | 16.6 µM (active)
23 | O=C(c1cncc(Br)c1)N1CCC(N2CCCC2)CC1 | inactive
24 | CC(C)CC(=O)Nc1n[nH]c2c1CN(C(=O)C1CCN(C)CC1)C2(C)C | 2.35 µM (active)
25 | CCCNC(=O)Nc1ccc(Oc2ncnc3cc(OC)c(OC)cc23)cc1Cl | inactive
26 | CN1CCN(c2cc(C(=O)Nc3ccc4c(c3)-c3c(c(C(N)=O)nn3-c3ccc(F)cc3)CC4)c(Cl)cn2)CC1 | 16.6 µM (active)
27 | COc1cc(-c2nn(C3CCC(N4CCN(C(C)=O)CC4)CC3)c3ncnc(N)c23)ccc1NC(=O)c1cc2ccccc2n1C (stereo not drawn) | 0.662 µM (active)
28 | CC(C)(C)NC(=O)[C@H]1CN(Cc2cccnc2)CCN1C[C@@H](O)C[C@@H](Cc1ccccc1)C(=O)N[C@H]1c2ccccc2C[C@H]1O | 1.48 µM (active)
